Out of some 5,500 compounds screened, about 2,000 (36%) were called active. Not shown: some 18% with an inconclusive outcome. Rule as the data show it: active = normalized growth mostly below about 0.91 (no sharp cut-off); inconclusive = no clear call, values can overlap the other calls; inactive = mostly above about 0.92. The list shows a part of the results.
Assay: chemical genetic growth profiling, strain panel (AID 1159580);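 also: tested at 20 µM; growth read once vehicle control cultures reached saturation at 30 °C; 1 = growth at the plate median or of vehicle wells; lower values mean less growth of the strain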
Details: S. cerevisiae deletion strains, growth OD

Measured: normalized growth

COc1cc(-c2coc3cc(O)c(OC)c(O)c3c2=O)cc(O)c1OC
inactive: locus YHR030C, strain SLT2, active compounds read low 1.02 | locus YHR079C, strain IRE1, active compounds read low 1.03 | locus YJL095W, strain BCK1, active compounds read low 1.02 | locus YJR066W, strain TOR1, active compounds read low 0.969 | locus YLR113W, strain HOG1, active compounds read low 1.02 | locus YNL183C, strain NPR1, active compounds read low 1 | locus YOR231W, strain MKK1, active compounds read low 1.03 | locus YPL256C, strain CLN2, active compounds read low 1.07
